Test results taken from PubChem BioAssay (EPA / NIEHS).
Results filed as inconclusive are left out. The source made the active and inactive calls. How the source made its calls: active means hit-call score of the fitted dose curve at least 0.9, where 1 is the maximum; inconclusive means response in the unintended direction; inactive means score below 0.9.

Target: human Neurokinin, NK2 Receptor, TACR2 (gene 6865) (UniProt P21452)
Test: NVS_GPCR_hNK2: NovaScreen (NVS) G Protein-Coupled Receptor Assay for human Neurokinin, NK2 Receptor (AID 2283278);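 further: actives reduce bound radioligand signal relative to DMSO baseline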
How it was run: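 Test chemicals displace a radioligand from receptor prepared from CHO cells in a cell-free format, read after 4 hours by scintillation counting on filters. Screening starts at 25 uM in duplicate, and active chemicals then go to concentration series.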

Chain of human Neurokinin, NK2 Receptor, TACR2 (gene 6865) (P21452 whole entry, looked up): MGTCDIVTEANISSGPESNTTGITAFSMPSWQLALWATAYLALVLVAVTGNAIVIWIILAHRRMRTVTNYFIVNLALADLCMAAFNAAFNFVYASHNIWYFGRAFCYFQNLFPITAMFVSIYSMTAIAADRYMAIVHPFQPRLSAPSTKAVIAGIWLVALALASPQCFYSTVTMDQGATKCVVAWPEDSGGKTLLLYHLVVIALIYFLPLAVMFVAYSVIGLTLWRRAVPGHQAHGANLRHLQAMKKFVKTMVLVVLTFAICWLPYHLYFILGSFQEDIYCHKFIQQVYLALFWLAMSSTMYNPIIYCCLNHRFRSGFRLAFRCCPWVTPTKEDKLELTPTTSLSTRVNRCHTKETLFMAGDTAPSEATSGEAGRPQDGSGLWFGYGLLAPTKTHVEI

Compound	outcome	AC50
CCOP(=S)(OCC)SCn1nnc2ccccc2c1=O	inactive	–
CC(C)Nc1ccc(Nc2ccccc2)cc1	–	20 µM (active)
CCOP(=S)(OCC)SCSc1ccc(Cl)cc1	inactive	–
CCCCCCCc1ccc(O)cc1	inactive	–
Cc1cc(C)c(C(=O)P(=O)(c2ccccc2)c2ccccc2)c(C)c1	–	0.367 µM (active)
CSC(C)(C)C=NO	inactive	–
Cn1[nH]nnc1=S	inactive	–
CC(C)(C)c1ccccc1OP(=O)(Oc1ccccc1)Oc1ccccc1	–	17.2 µM (active)
O=S1(=O)OCC2C(CO1)C1(Cl)C(Cl)=C(Cl)C2(Cl)C1(Cl)Cl (stereo not given)	inactive	–

Target: human Opioid Receptor Delta 1 (Opiate D1), OPRD1 (gene 4985) (UniProt P41143)
Sequence (P41143 whole entry, looked up): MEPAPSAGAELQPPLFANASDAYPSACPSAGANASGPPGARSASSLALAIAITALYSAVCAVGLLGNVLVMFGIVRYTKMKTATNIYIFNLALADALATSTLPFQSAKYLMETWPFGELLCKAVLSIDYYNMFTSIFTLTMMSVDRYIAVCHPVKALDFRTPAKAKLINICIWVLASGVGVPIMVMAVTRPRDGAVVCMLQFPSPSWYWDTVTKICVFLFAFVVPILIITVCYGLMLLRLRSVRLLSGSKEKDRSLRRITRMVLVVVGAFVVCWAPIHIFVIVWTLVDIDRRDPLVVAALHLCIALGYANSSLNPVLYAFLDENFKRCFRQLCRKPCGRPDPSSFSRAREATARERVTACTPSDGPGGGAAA
Test: NVS_GPCR_hOpiate_D1: NovaScreen (NVS) G Protein-Coupled Receptor Assay for human Opioid Receptor Delta 1 (Opiate D1) (AID 2283280)
How it was run: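 Radioligand displacement on membranes from CHO cells expressing the receptor, read by filter scintillation counting 1 h after dosing. Duplicate single-point screen at 25 uM, then concentration series for actives; loss of signal versus DMSO.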

Compound	outcome
ClC1=C(Cl)C2(Cl)C3C(Cl)C(Cl)CC3C1(Cl)C2(Cl)Cl (stereo not given)	inactive
CCCCN(CCCC)SN(C)C(=O)Oc1cccc2c1OC(C)(C)C2	inactive
CSC(C)(C)C=NO	inactive
O=C(O)C1C(C(=O)O)C2(Cl)C(Cl)=C(Cl)C1(Cl)C2(Cl)Cl (stereo not given)	inactive
CC(C)(C)OOC(C)(C)C	inactive

Target: human Thromboxane A2 Receptor (TXA2), TBXA2R (gene 6915) (UniProt P21731)
Sequence (P21731 whole entry, looked up): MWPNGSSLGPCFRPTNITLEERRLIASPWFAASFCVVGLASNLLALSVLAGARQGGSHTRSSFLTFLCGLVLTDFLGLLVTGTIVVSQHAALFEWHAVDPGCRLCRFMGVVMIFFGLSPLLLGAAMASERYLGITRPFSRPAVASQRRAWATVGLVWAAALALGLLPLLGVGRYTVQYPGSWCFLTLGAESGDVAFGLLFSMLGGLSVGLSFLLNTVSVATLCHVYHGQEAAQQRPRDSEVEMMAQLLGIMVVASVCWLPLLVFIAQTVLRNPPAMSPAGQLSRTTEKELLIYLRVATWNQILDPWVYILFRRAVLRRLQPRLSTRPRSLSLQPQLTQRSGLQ
Test: NVS_GPCR_hTXA2: NovaScreen (NVS) G Protein-Coupled Receptor Assay for human Thromboxane A2 Receptor (TXA2) (AID 2283282);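 further: actives reduce bound radioligand signal relative to DMSO baseline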
How it was run: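 Human platelet-derived receptor preparation incubated with test chemical and radiolabelled ligand for 1 hour, cell-free. Bound label was separated by filtration and counted; displacement relative to DMSO controls gave activity, screened at 25 uM, then titrated.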

Compound	outcome	AC50
N#Cc1ccc(O)cc1	inactive	–
N#Cc1c(-c2ccc(Cl)cc2)[nH]c(C(F)(F)F)c1Br	–	4.66 µM (active)
Cc1ccc2c(c1N)C(=O)c1ccccc1C2=O	inactive	–
CC(=O)c1ccc(-c2ccccc2)cc1	inactive	–
C/C(=N\NC(=O)Nc1cc(F)cc(F)c1)c1ncccc1C(=O)O	inactive	–
CSC(C)(C)C=NO	inactive	–

Target: human Opioid Receptor Mu (Opiate Mu), OPRM1 (gene 4988) (UniProt P35372)
Sequence (P35372 whole entry, looked up): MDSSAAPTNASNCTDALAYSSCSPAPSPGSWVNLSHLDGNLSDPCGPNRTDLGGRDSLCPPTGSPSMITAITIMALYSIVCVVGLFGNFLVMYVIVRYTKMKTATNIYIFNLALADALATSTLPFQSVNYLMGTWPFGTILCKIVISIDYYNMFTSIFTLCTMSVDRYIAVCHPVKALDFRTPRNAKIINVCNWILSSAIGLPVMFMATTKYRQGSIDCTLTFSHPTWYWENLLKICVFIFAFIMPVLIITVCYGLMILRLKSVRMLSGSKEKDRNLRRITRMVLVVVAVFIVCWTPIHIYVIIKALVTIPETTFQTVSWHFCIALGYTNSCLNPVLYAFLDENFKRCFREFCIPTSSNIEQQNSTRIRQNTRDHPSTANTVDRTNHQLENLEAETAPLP
Test: NVS_GPCR_hOpiate_mu: NovaScreen (NVS) G Protein-Coupled Receptor Assay for human Opioid Receptor Mu (Opiate Mu) (AID 2283290);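 further: hits lower bound tracer signal versus DMSO meaning displacement of the ligand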
How it was run: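 Here, radioligand binding to CHO-extracted receptor was measured after 2.5 h using filter-based scintillation detection. Initial single-concentration screening used 25 uM in duplicate with plate controls; confirmed actives went to concentration-response testing.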

Compound	outcome	AC50
c1cc2c3c(cccc3c1)CC2	inactive	–
CCCN(CCC)c1c([N+](=O)[O-])cc(C(C)C)cc1[N+](=O)[O-]	inactive	–
O=c1ssc(Cl)c1Cl	–	0.885 µM (active)
CCCCN(CCCC)SN(C)C(=O)Oc1cccc2c1OC(C)(C)C2	inactive	–
N#Cc1c(-c2ccc(Cl)cc2)[nH]c(C(F)(F)F)c1Br	inactive	–
CC1(C)CN=C(NN=C(/C=C/c2ccc(C(F)(F)F)cc2)/C=C/c2ccc(C(F)(F)F)cc2)NC1	–	6.5 µM (active)
CCC(C)(C)c1ccc(O)cc1	–	6.43 µM (active)
Cc1ccc(O)cc1C	inactive	–
Nc1ccc2ccccc2c1	inactive	–
CSC(C)(C)C=NO	inactive	–
OCC1CO1 (stereo not given)	inactive	–
CCOP(=S)(OCC)SCS(=O)(=O)CC	inactive	–

Target: rat Neonicotinoid receptor (NNR), Chrna7 (gene 25302) (UniProt Q05941)
Sequence (Q05941 whole entry, looked up): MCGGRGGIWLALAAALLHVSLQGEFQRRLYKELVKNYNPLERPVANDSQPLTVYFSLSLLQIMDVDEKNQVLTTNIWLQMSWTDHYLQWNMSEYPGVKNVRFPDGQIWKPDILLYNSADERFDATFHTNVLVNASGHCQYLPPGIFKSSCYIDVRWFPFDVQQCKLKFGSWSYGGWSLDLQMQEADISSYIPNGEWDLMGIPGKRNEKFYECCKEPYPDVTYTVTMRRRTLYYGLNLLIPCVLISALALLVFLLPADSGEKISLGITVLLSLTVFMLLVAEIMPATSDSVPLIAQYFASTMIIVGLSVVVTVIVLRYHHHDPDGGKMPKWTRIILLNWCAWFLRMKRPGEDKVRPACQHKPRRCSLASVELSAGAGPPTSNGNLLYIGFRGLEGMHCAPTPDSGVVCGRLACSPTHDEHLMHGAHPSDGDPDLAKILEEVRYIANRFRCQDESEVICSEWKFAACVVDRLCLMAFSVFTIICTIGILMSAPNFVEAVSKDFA
Test: NVS_LGIC_rNNR_BungSens: NovaScreen (NVS) Ligand-Gated Ion Channel Assay for rat Neonicotinoid receptor (NNR) (AID 2283315)
How it was run: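 Radioligand displacement binding on rat cortical membranes, 2.5 h incubation, filtration and scintillation counting. Loss of specific binding fitted relative to DMSO.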

Compound	outcome
Nc1cc2c3c(c1)C(c1ccccc1)=N[C@@H](NC(=O)c1cccnc1)C(=O)N3CC2	inactive
Cc1cc(C)c(C(=O)P(=O)(c2ccccc2)c2ccccc2)c(C)c1	inactive
CSC(C)(C)C=NO	inactive
